According to the supplement of paper PMC6555819:

Legend:
Experiment in all cases: PBM binding z-score (relative to random genomic background probes); higher = stronger binding; sequences stand for … in GC…GCGATTGACAGCGTAGAATGAAGG
[1] = tested on: FXR:RXRa (NR concentration 270 nM, RXRa partner concentration 90 nM)
Summary of the method: (§1)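 Each nuclear receptor dimer, without ligand, was incubated for 1 h on custom Agilent 4×180K protein-binding microarrays. Binding was detected with antibodies against each partner (one per run), and scanned fluorescence was regression-normalized. The binding z-scores are referenced to random human genomic background probes.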

[2] = tested on: LXRa:RXRa (NR concentration 270 nM, RXRa partner concentration 90 nM)
Summary of the method: as §1

[3] = tested on: LXRa homodimer (NR concentration 270 nM)
Summary of the method: as §1

[4] = tested on: LXRb:RXRa (NR concentration 270 nM, RXRa partner concentration 90 nM)
Summary of the method: as §1

[5] = tested on: LXRb homodimer (NR concentration 270 nM)
Summary of the method: as §1

[6] = tested on: PPARa:RXRa (NR concentration 270 nM, RXRa partner concentration 90 nM)
Summary of the method: as §1

[7] = tested on: PPARg:RXRa 270nM:90nM, anti-RXR (NR concentration 270 nM, RXRa partner concentration 90 nM)
Summary of the method: as §1

[8] = tested on: PPARg:RXRa 30nM:10nM, anti-RXR (NR concentration 30 nM, RXRa partner concentration 10 nM)
Summary of the method: as §1

[9] = tested on: PPARg:RXRa 90nM:30nM, anti-RXR (NR concentration 90 nM, RXRa partner concentration 30 nM)
Summary of the method: as §1

Row | Sequence | PBM binding z-score [1] | PBM binding z-score [2] | PBM binding z-score [3] | PBM binding z-score [4] | PBM binding z-score [5] | PBM binding z-score [6] | PBM binding z-score [7] | PBM binding z-score [8] | PBM binding z-score [9]
1 | CCTTACGGGTCGCTGACAGGTTATAGCATTTGGA | 0.72 | 1.23 | -0.237 | 0.781 | -0.428 | 1.71 | 0.371 | -0.323 | -0.0613
2 | CGTCCAAGGTCAATGCTAGCTCAGTGAAAGCATT | 6.48 | 4.48 | 0.31 | 3.45 | 0.696 | 4.83 | 4 | 0.365 | 2.62
3 | ATCGAAAGGTCGTGACGTGAGTATACAGAAAGGC | 5.34 | 3.84 | -0.0538 | 3.03 | 0.128 | 4.8 | 3.82 | 1.41 | 2.77
4 | GCTTCCGGGTCAAAGGTTATAGCATGAATAGAAT | 7.32 | 5.48 | 0.542 | 5.76 | 0.776 | 6.97 | 9.9 | 10.7 | 11.4
5 | ACTAGCAGGTCAAGGGTCACTCAAGATTAGTCCG | 6.89 | 5.73 | 2.16 | 4.88 | 0.671 | 6.3 | 9.23 | 8.21 | 10.3
6 | TGAATGAGGTGAAAGATCAGGGAACGTGGCGTCG | 1.19 | 1.1 | -0.421 | 0.428 | 0.209 | 4.52 | 6.92 | 6.44 | 7.54
7 | TCTTGTAGATCAAAGCTTAAGAAAGCCGAAGCCT | -0.314 | 0.0464 | -0.571 | -0.365 | -0.532 | 0.317 | 1.5 | 2.55 | 2.08
8 | ATATCTAGGTAAAAGTTCAGTGAATCCCGAGGAT | 0.694 | 1.43 | 1.24 | 1.15 | 0.657 | 5.76 | 9.29 | 9.08 | 10.4
9 | TATACAGGGTCAAAGGGCAGAGTACGAATGTCGA | 7.38 | 6.55 | 3.16 | 5.44 | 3.33 | 6.52 | 8.53 | 7.25 | 8.56
10 | GGAACTAGGGCAAAGTTGATAGCATCTGTCGACG | -0.124 | -0.2 | -0.596 | 0.16 | -0.519 | 5.37 | 8.84 | 8.63 | 9.67
11 | TCTTGTTGATCAAAGGTTAAGAAAGCCGAAGCCT | 1.37 | 2.26 | 0.368 | 2.11 | 0.469 | 3.71 | 6.29 | 5.57 | 6.85
12 | CTAACTAGGTCACGAAAGGTCAAAGTCGAATGAC | 7.37 | 8.22 | 7.7 | 7.44 | 2.3 | 6.57 | 8.24 | 7.33 | 8.68
13 | ATCGAAAGGTCGAAGGTGAGTACACCCACCCGAA | 4.49 | 3.49 | 0.413 | 2.92 | 0.705 | 4.68 | 4.86 | 2.04 | 3.87
14 | CAAACTAGGTCACAGAGGTCAAAGTTCGTGCGTA | 7.37 | 6.84 | 7.98 | 6.7 | 2.18 | 6.83 | 8.37 | 6.72 | 8.5
15 | TTACCAAGGTGAAGGTCGTGGATCCCTCTGTAGA | 1.6 | 1.33 | 0.0601 | 1.45 | -0.935 | 3.03 | 4.71 | 2.78 | 4.4
16 | CGTCCAAGGTCAATTCTAGGTCAGTGAAAGCATT | 6.85 | 5.63 | 3.88 | 4.73 | 2.2 | 5.01 | 4.59 | 1.17 | 3.25
17 | TCATATAGGTGAAAGGTGAAAGTCGGTGTGGTAA | 2.9 | 2.52 | 0.284 | 2.76 | 0.0843 | 6.44 | 9.98 | 10.2 | 12.3
18 | ATCTCTAGGTGAAAGTTCAGTGAATCCCGAGGAT | 1.41 | 1.98 | 1.24 | 1.43 | 0.429 | 5.61 | 9.55 | 9.07 | 11.4
19 | ACTTGGAGGACAAAGGTCAGAGCTACGCCAGTGA | 4.75 | 4.49 | 1.97 | 3.58 | 0.676 | 5.71 | 9.07 | 8.21 | 10.6
20 | ATAGAAAGGTCGAAGGTGAGTATACCCACCCGAA | 4.15 | 3.25 | 0.28 | 2.61 | 0.606 | 4.56 | 5.47 | 2.38 | 4.64
21 | GGAACGGGGGCATTCGAGTTGATAGCATGGCGAT | 3.01 | 4.03 | 0.603 | 4.98 | 6.54 | 3.99 | 4.08 | 1.54 | 3.65
22 | CGTCCAAGGTCAGAGAGGTCAGTGTATGCCGAGT | 6.02 | 5.1 | 3.33 | 4.4 | 0.458 | 4.71 | 3.98 | 0.927 | 2.53
23 | CGAACTAGGTCAGAGCAGGACAGTGAAGGATGAT | 1.33 | 0.722 | -0.112 | 0.261 | -0.67 | 3.19 | 5.01 | 2.43 | 4.19
24 | CATACACGGTCAGCTAGGCCAGAGTAGGGACGGC | 0.00236 | 0.294 | -0.0294 | -0.523 | 0.421 | -0.409 | -0.257 | -0.34 | -0.382
25 | CCTCCAAGGTCATAGGAGGTCAGTGAAGACAGAT | 7.3 | 7.45 | 4.84 | 6.24 | 0.899 | 5.85 | 5.88 | 2.47 | 4.29
26 | GCTTACGGGTCAAAGGTTATGGCATGAATAGAAT | 6.72 | 5.85 | 0.622 | 5.65 | 0.792 | 6.79 | 9.38 | 9.74 | 10.5
27 | CGTCCAAGGTCAATGTTAGGTCAGTGAAAGCATT | 6.44 | 5.88 | 2.85 | 4.38 | 1.35 | 5.51 | 4.66 | 0.937 | 3.1
